Screening data as filed in PubChem.
A selection: hits, their analogues and other compounds. The true share with any hit is near 6.9%.
SW480 rereplic: inducers of DNA re-replication in SW480 colon cancer cells | SW480 DNA re-replication, Hoechst DNA content imaging, 48 h | Potency, µM (titrated, usually from 46.1 µM), hits mostly activators | actives 1.8% (n = 340,000) | AID 624297; also: nearly all actives have a fitted effect of over 55% in size
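DNA re-replication was detected as more nuclei of elevated Hoechst intensity after 48 hr exposure to compound (23 nL pinned per well of 250 cells).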
KB-3-1 tox: KB-3-1 parental cell cytotoxicity; KB-3-1 viability, CellTiter-Glo ATP luminescence, 72 h; Potency, µM (titrated, usually from 46.1 µM), usual class: cytotoxic; actives 1.4% (n = 400,000); also: nearly all actives have a fitted effect of over 60% in size
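Cells are dispensed, compounds pinned in, plates held at 37 °C for 72 h, then CellTiter-Glo is added and luminescence read after 10 minutes. Cell line: parental KB-3-1 in phenol-red-free DMEM, 10% FBS.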
KB-V1 MDR tox: KB-V1 MDR subline cytotoxicity. AID 1347076. actives 3.4% (n = 400,000). Potency, µM (titrated, usually from 46.1 µM), hits mostly cytotoxic. KB-V1 MDR cells viability, CellTiter-Glo, 72 h; also: nearly all actives have a fitted effect of over 60% in size
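KB-V1 MDR subline cells in DMEM (phenol-red free, 10% FBS) exposed to compounds in qHTS concentration series for 72 h at 37 degrees C. Viability read by CellTiter-Glo luminescence; concentration-effect curves fitted after normalization and correction.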
Giardia killer: kills Giardia lamblia; Giardia lamblia trophozoite viability; activity change, % at 7.66 µM, hits read low; actives 0.15% (n = 340,000); in the data active = activity change below about -80%; inconclusive = between about -30% and that limit;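 also: parasites exposed to compound for two days anaerobically before the ATP read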
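Giardia lamblia trophozoites (100 cells/well) were incubated with compounds for 48 h at 37 deg C under anaerobic conditions. Viability was read as ATP content by one-step luminescence after 15-30 min at room temperature.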
ASM inhibitor: blocks human secretory acid sphingomyelinase; P17405; placental ASM, HMU-PC fluorogenic substrate, 60 min; Potency, µM (titrated, usually from 57.5 µM), most hits filed as inhibitors; actives 0.006% (n = 340,000)
Target sequence (P17405 47-631 limits assumed): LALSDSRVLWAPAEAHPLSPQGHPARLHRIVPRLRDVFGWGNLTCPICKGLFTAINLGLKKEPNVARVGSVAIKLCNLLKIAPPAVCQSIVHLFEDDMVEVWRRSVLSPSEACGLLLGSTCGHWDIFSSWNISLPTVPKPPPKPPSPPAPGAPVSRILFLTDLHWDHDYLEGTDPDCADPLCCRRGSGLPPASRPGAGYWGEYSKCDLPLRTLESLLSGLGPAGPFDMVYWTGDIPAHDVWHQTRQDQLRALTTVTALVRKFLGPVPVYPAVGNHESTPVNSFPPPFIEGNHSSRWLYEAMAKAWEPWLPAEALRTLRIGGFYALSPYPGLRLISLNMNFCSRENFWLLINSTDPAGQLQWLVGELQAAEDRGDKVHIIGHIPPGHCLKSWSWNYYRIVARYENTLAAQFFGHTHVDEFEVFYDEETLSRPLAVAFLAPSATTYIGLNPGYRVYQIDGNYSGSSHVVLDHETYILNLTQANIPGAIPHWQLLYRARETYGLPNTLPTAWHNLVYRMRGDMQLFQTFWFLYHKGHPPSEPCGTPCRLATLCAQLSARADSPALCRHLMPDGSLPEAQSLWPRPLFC
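Fluorogenic HMU-PC substrate (9 uM final) is turned over by placental ASM in 60 min at 37 C after a 10 min compound preincubation. Reaction ended by alkaline stop (pH 10), with fluorescence read at 386/447 nm.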
MCF10A rereplic: inducers of DNA re-replication in MCF 10A breast cells; MCF 10A DNA re-replication, Hoechst nuclear intensity, 48 h; Potency, µM (doses to about 46.1 µM), usual class: activators; actives 2.9% (n = 350,000); also: nearly all actives have a fitted effect of over 50% in size
Of the large screens only hits and unclear results are named; the others gave an inactive call. Unless noted, calls follow the shape of the dose curve; as a rule, active = well fitted curve in the direction sought with a large enough effect; inconclusive = small, poorly fitted or top-dose-only effect, or another doubt; inactive = no such curve, though single readings can be large; an effect the other way counts as inactive or inconclusive.

c1ccc2[nH]c(CSc3ncnc4c3oc3ccccc34)nc2c1	KB-3-1 tox inconclusive, KB-V1 MDR tox 4.6µM, MCF10A rereplic inconclusive
CC(C)(C)n1nnnc1C(c1cccnc1)N(Cc1ccccc1)Cc1cccs1 (configuration not stated)	KB-3-1 tox inconclusive, KB-V1 MDR tox 20.6µM, MCF10A rereplic inconclusive
COc1ccc(C23CC4CC(CC(C4)C2)C3)cc1C(=O)NCCN(C)C	SW480 rereplic inconclusive, MCF10A rereplic inconclusive
O=C(NC1CCCC1)C(c1ccc(Cl)cc1)N(Cc1ccc(F)cc1)C(=O)CCl (configuration not stated)	SW480 rereplic inconclusive
CSc1ccc(CNC(=O)c2ccc3c(c2)N(C)C(=O)C2CCCCN32)cc1 (configuration not stated)	KB-V1 MDR tox inconclusive (no result: SW480 rereplic, Giardia killer, ASM inhibitor, MCF10A rereplic)
Cc1nnc(SCC(=O)N(C)c2ccccc2)n1Cc1ccccc1	none
Cc1ccc(CN2CC(C(=O)N3CCN(S(=O)(=O)c4ccc(C)cc4C)CC3)CC2=O)cc1 (configuration not stated)	KB-V1 MDR tox 16.4µM
O=C(COc1ccc2c(c1)CCC2)N1CCc2ccccc21	SW480 rereplic inconclusive, MCF10A rereplic 25.9µM
Cc1ccc(NC(=O)c2cc(S(=O)(=O)NCCC3=CCCCC3)ccc2F)cc1	KB-3-1 tox inconclusive, KB-V1 MDR tox 2.3µM, MCF10A rereplic inconclusive
O=S(=O)(c1ccc2c(c1)nc(COc1ccc(Cl)cc1)n2CC1CCCO1)N1CCOCC1 (configuration not stated)	KB-V1 MDR tox 23µM
CCC(C)NCC(=O)Nc1ccc(-c2nc3cc(NC(=O)CNC(C)CC)ccc3o2)cc1 (configuration not stated)	SW480 rereplic inconclusive, KB-3-1 tox inconclusive, KB-V1 MDR tox inconclusive
CSc1ccc(CN(C)CC(=O)NC(=O)NCCC2=CCCCC2)cc1	KB-V1 MDR tox 21µM
Cc1ccc(-c2nnn3c2nc(NCCc2ccc(S(N)(=O)=O)cc2)c2ccccc23)cc1	SW480 rereplic inconclusive, MCF10A rereplic inconclusive
Cc1ccc(N(C(=O)c2nsc(Cl)c2Cl)C(C(=O)NC2CCCC2)c2ccc(O)cc2)cc1C (configuration not stated)	KB-3-1 tox inconclusive
CC1CCN(S(=O)(=O)c2ccc(NC(=O)[C@@H]3CCCN3C(=O)c3cccs3)cc2)CC1	KB-V1 MDR tox 21µM
COc1cccc(/C=C2\N=C(SC)SC2=O)c1OC	none
OCCNc1nc(-c2ccccc2)c2cc(Cl)ccc2n1	SW480 rereplic inconclusive, KB-V1 MDR tox inconclusive, MCF10A rereplic 21µM
O=C1CCCC2=C1C(c1cccc(O)c1)c1c(ccc3ncccc13)N2 (configuration not stated)	SW480 rereplic inconclusive, MCF10A rereplic 18µM
O=C(Cn1c(=O)n(Cc2ccc(C(=O)NCc3ccc4c(c3)OCO4)cc2)c(=O)c2ccccc21)Nc1cccc(Cl)c1	KB-V1 MDR tox inconclusive (no result: SW480 rereplic, Giardia killer, ASM inhibitor, MCF10A rereplic)
COC(=O)C1=C(C(=O)OC)[C@@H]2N(Cc3ccccc3)c3ccccc3[C@@]23C[C@@H](C(=O)OC)N=C3N1	none
CCOc1ncccc1C(=O)Nc1ccc(OC)c(S(=O)(=O)N2CCCCC2)c1	KB-V1 MDR tox inconclusive
CC(C)Cn1c([N+](=O)[O-])nc2c1c(=O)[nH]c(=O)n2C	SW480 rereplic inconclusive, KB-3-1 tox inconclusive, KB-V1 MDR tox inconclusive, MCF10A rereplic 12µM
Cc1cccc(-c2noc(CNC(=O)c3ccoc3C)n2)c1	MCF10A rereplic 21µM
Cc1cccc(N(C)c2nc3ccc(C(=O)c4ccccc4)cc3n3c(C)nnc23)c1	KB-V1 MDR tox inconclusive (no result: SW480 rereplic, Giardia killer, ASM inhibitor, MCF10A rereplic)
N#Cc1ccc(C(=O)Nc2ccc3c(c2)N(C2CCCC2)C(=O)c2ccccc2S3)cc1	none (no result: SW480 rereplic, Giardia killer, ASM inhibitor, MCF10A rereplic)
Cc1nn(-c2ccc(F)cc2)c(Cl)c1/C=C1\C(=O)Nc2ccccc21	SW480 rereplic inconclusive, KB-3-1 tox inconclusive, KB-V1 MDR tox 13µM, MCF10A rereplic 8.2µM
CCCn1nc(NC(=O)c2cccs2)c2cc3ccc(C)cc3nc21	SW480 rereplic 14.6µM, MCF10A rereplic inconclusive
OC(COc1c(F)cc(Br)cc1F)CN1CCOCC1 (configuration not stated)	none
N#Cc1cccc(OCCCN2CCC(C(O)(c3ccccc3)c3ccccc3)CC2)c1	KB-3-1 tox inconclusive, KB-V1 MDR tox 23.1µM (no result: SW480 rereplic, Giardia killer, ASM inhibitor, MCF10A rereplic)
Cc1ccc(NC(=O)c2cnn3c2NC(=C2CC2)C=C3C(F)F)cc1	KB-3-1 tox inconclusive (no result: SW480 rereplic, Giardia killer, ASM inhibitor, MCF10A rereplic)
C=C1C(=O)[C@@]23[C@H](O)C[C@@H]4C(C)(C)CC[C@H](O)[C@]4(C)[C@@H]2C[C@H](O)[C@@H]1[C@H]3O	SW480 rereplic 2.59µM, KB-3-1 tox inconclusive, KB-V1 MDR tox inconclusive, MCF10A rereplic 6.51µM
CCOC(=O)C1CCN(C(=O)Cn2c(=O)cc(C)c3c(C)nn(C)c32)CC1	KB-V1 MDR tox inconclusive (no result: SW480 rereplic, Giardia killer, ASM inhibitor, MCF10A rereplic)
CCOc1ccccc1NC(=O)C1=C(C)Nc2ncnn2C1c1ccco1 (configuration not stated)	KB-V1 MDR tox inconclusive (no result: SW480 rereplic, Giardia killer, ASM inhibitor, MCF10A rereplic)
CCc1nn(C(C)C(=O)N2CCN(Cc3ccccc3)CC2)c(=O)c2cc3occc3n12 (configuration not stated)	none
Cn1cccc1C(C(=O)NC1CCCCC1)N(C(=O)Cc1cccs1)C1CC1 (configuration not stated)	KB-V1 MDR tox 6.5µM
O=C(Nc1cccnc1)c1cc2c(ccc3ccccc32)o1	KB-3-1 tox inconclusive, KB-V1 MDR tox 13µM
CCOC(=O)CSc1nc2c(sc3ccccc32)c(=O)n1CCCN1CCOCC1	KB-V1 MDR tox 15µM
CN1CCN(CCCNC(=O)c2ccc3c(=O)n(CCc4ccccc4)c(=O)[nH]c3c2)CC1	SW480 rereplic 1.6µM
CCOc1ccc(-c2cn3c(n2)sc2cc(C(=O)NCCc4ccc(OC)cc4OC)ccc23)cc1	none (no result: SW480 rereplic, Giardia killer, ASM inhibitor, MCF10A rereplic)
CCOC(=O)c1sc(NC(=O)c2cc(-c3ccc(C)cc3)nc3ccccc23)c(C#N)c1C	KB-3-1 tox inconclusive, KB-V1 MDR tox 3.26µM, MCF10A rereplic inconclusive
Cc1cccc(N2C(=O)CS(=O)(=O)C23C(=O)N(Cc2c(F)cccc2Cl)c2ccccc23)c1 (configuration not stated)	KB-V1 MDR tox 5.8µM (no result: SW480 rereplic, Giardia killer, ASM inhibitor, MCF10A rereplic)
CCOC(=O)CSC1=C(C#N)C(c2ccc3c(c2)OCO3)CC(=O)N1 (configuration not stated)	SW480 rereplic inconclusive, KB-3-1 tox 7.3µM, KB-V1 MDR tox inconclusive, MCF10A rereplic inconclusive
Cc1noc(/C=C/N(C)C)c1S(=O)(=O)N1CCCC(C(=O)NCc2ccc(Cl)cc2)C1 (configuration not stated)	KB-V1 MDR tox inconclusive, MCF10A rereplic inconclusive
Cc1ccc(S(=O)(=O)N2CC3(C)CN(S(=O)(=O)c4ccc(C)cc4)CC(C)(C2)C3=O)cc1	KB-V1 MDR tox 0.73µM
Cc1ccccc1CNc1ncnc2c1ncn2C1OC(CO)C(O)C1O (configuration not stated)	none (no result: KB-3-1 tox, KB-V1 MDR tox, Giardia killer, ASM inhibitor)
CCOc1cc(CNc2ccc(CNc3ncn[nH]3)cc2)ccc1OCc1ccccc1	KB-3-1 tox 23.1µM, KB-V1 MDR tox 18.4µM
O=c1cc(N2CCCCC2)c(-c2ccccc2)nn1Cc1ccc(Cl)cc1Cl	MCF10A rereplic 15µM
CCOc1ccccc1NC(=O)C(NS(=O)(=O)c1ccc2c(c1)CCC(=O)N2)c1ccccc1 (configuration not stated)	none (no result: SW480 rereplic, Giardia killer, ASM inhibitor, MCF10A rereplic)
O=C(NC(=S)NCc1cccnc1)c1ccccc1[N+](=O)[O-]	KB-V1 MDR tox 23µM
COc1ccc(Cl)cc1NC(=S)NCCN1CCOCC1	SW480 rereplic inconclusive, MCF10A rereplic 0.46µM
Cc1cc(C(=O)OCC(=O)N(C)C2CCS(=O)(=O)C2)c(C)n1-c1ccccc1 (configuration not stated)	none
